Inconclusive results are not listed. A call without a number means that no potency is given here. A number with no mark means an inactive call. Active and inactive are the calls of the source. The call rests on the fitted dose curve; in most records, active means well fitted activation curve with a large enough effect in the repeat runs; inconclusive means weak or mixed curves; inactive means flat fitted curve, though single readings scatter.
Potency means the concentration at half of the fitted maximal effect.

A short description of this assay: A CellTox Green Cytotoxicity Assay to monitor cytotoxicity in HepG2 cells - 40 hour (AID 1224879). Further: nearly all actives have a fitted effect of over 40% in size. Conditions: CellTox Green fluorescence; series mostly up to 76.8 µM. The source says:
National Center for Advancing Translational Sciences [NCATS]
NIH Chemical Genomics Center [NCGC]
U.S. Environmental Protection Agency [EPA]
National Institutes of Environmental Health Sciences [NIEHS]
National Toxicology Program [NTP]
Cell-based models are critical for drug discovery. Determining the natural cytotoxic effects resulting from test compounds is an essential research activity. A CellTox Green Cytotoxicity Assay to monitor cytotoxicity in real time of continues cell culture during 40 hours of the compound treatment was used to screen Tox21 10K library compounds in HepG2 cells. CellTox Green Cytotoxicity Assay is a nonlytic, homogeneous, biofluorescent method to measure cytotoxicity in cell culture after experimental manipulation. The assay system uses a proprietary asymmetric cyanine dye that is excluded from viable cells but preferentially stains the dead cell's DNA. […] Viable cells produce no appreciable increases in fluorescence. Therefore, the fluorescence signal produced by the binding interaction with dead cell DNA is proportional to cytotoxicity.
The mixture of HepG2 cell suspension and reagents were dispensed at 600cells/6 ul/well in 1536-well tissue culture treated black solid bottom plates using a Multidrop dispenser. After the assay plates were incubated at a 37 C/5% CO2 incubator for 5 hours, 23 nL of compounds dissolved in DMSO, positive and negative controls was transferred to the assay plate by a pintool work station. The plates were incubated at 37 C for 40 hours. The fluorescence intensity were measured at 0h, 8h, 16h, 24h, 32h and 40h time points using ViewLux plate reader during compound treatment.
In the case of `Cc1nc([N+](=O)[O-])cn1-c1ccc([N+](=O)[O-])cc1`, the Potency entry was “inactive”.
Still for that read-out and setting: the same measure for `C=C(C)[C@@H]1CC[C@@H](C)C[C@@H]1O`: “inactive”.
Consider `CO[Si](CCCS)(OC)OC`, for which the Potency entry is “inactive”.
Same read-out and setting: the same measure for `CCOC(=O)CC#N`: “inactive”.
Take `CCCCOC(=O)C(C)OC(=O)CCC` (stereo not given): the Potency entry was “inactive”.
With `CN=C(NC#N)NCCSCc1csc(N=C(N)N)n1`, the Potency result is “inactive”.
On the same count and under the same terms, the same measure for `CCCCC(CC)C(=O)OC(C)C` (stereo not given): “inactive”; for `C=CC(C)(O)CC/C=C(\C)CC` (stereo not given): “inactive”; for `O=C(O)c1ccc(OCCN2CCCCC2)cc1`: “inactive”.
Still for that read-out and setting: to `CC1=NN(c2ccc(S(=O)(=O)O)cc2)C(=O)C1N=Nc1ccccc1` (stereo not given) belongs “inactive”; to `Cc1ccc(C(=O)C(=O)O)cc1C`, “inactive”; to `O=C1NC2NC(=O)NC2N1` (stereo not given), “inactive”.
The same measure, in the same setting: the same measure for `CC(CC(=O)O)CC(C)(C)C` (stereo not given): “inactive”.
As to `Cc1c(C(C)C)c(=O)n(-c2ccccc2)n1C`, the Potency result was “inactive”.
On the same count and under the same terms, the same measure for `Nc1cc(S(=O)(=O)O)ccc1S(=O)(=O)O`: “inactive”; for `COC(=O)CCC(=O)O`: “inactive”; for `COc1ccc(N=Nc2cc(C)c(N=Nc3ccc(S(=O)(=O)O)cc3)cc2OC)cc1`: “inactive”.
Still for that read-out and setting: to `CC(C)COC(=O)CC(C(=O)OCC(C)C)S(=O)(=O)O` (stereo not given) belongs “inactive”; to `CCOC(=O)C(=O)c1csc(NC=O)n1`, “inactive”.
On the same count and under the same terms, the same measure for `O=C1c2ccccc2-c2ccccc21`: “inactive”.
For `CCCCCCCCCCCCCCCC(=O)NCCO`, the Potency is 8.49 µM (active).
The same measure, in the same setting: the same measure for `CCOC(=O)CCCCCCCCC(=O)OCC`: “inactive”.
The same measure, in the same setting: the same measure for `C[Si]1(C)N[Si](C)(C)N[Si](C)(C)N1`: “inactive”; for `Cc1nc2n(c(=O)c1CCN1CCC(C(=O)c3ccc(F)cc3)CC1)CCS2`: “inactive”; for `COc1cc(C=O)ccc1OC(=O)C(C)C`: “inactive”.
On the same count and under the same terms, the same measure for `CC1CCC(C(C)(C)S)C(=O)C1` (stereo not given): “inactive”.
Take `CC(C)C(=O)Nc1cccc(C(F)(F)F)c1`: the Potency entry was “inactive”.
Same read-out and setting: to `CC(=O)OC(C)(C)Cc1ccccc1` belongs “inactive”; to `O=S1(=O)CCCC1`, “inactive”.
As to `Nc1c(NC/C=C\COc2cc(CN3CCCCC3)ccn2)c(=O)c1=O`, the cytotoxicity increase was -13.3% [at 15.8 µM].
Take `CCOC(=O)CC(CC(=O)OCC)(OC(C)=O)C(=O)OCC`: the Potency entry was “inactive”.
The same measure, in the same setting: the same measure for `C=C[Si](C)(C)O[Si](C)(C)C=C`: “inactive”; for `CCCCCCCCOC(C)=O`: “inactive”.
On the same count and under the same terms, the same measure for `CCOc1ccc(NC(=O)OC(C)C)cc1OCC`: “inactive”.
On to `CO/N=C(/C(=O)N[C@@H]1C(=O)N2C(C(=O)O)=C(Cn3nnc(C)n3)CS[C@H]12)c1csc(N)n1`, for which the Potency result is “inactive”.
Consider `COc1ccc(NS(=O)(=O)c2ccc(N)cc2)nn1`, for which the Potency entry is “inactive”.
The same measure, in the same setting: to `CCCCCCCCCCCCCCCCCCN(C)C` belongs “inactive”; to `CCS(=O)(=O)CCn1c([N+](=O)[O-])cnc1C`, “inactive”; to `CC(=O)OCC(=O)[C@@]1(O)[C@H](OC(C)=O)C[C@H]2[C@@H]3CCC4=CC(=O)C=C[C@]4(C)[C@@]3(F)[C@@H](O)C[C@@]21C`, “inactive”.
On the same count and under the same terms, the same measure for `CN(C)CCCNCCC#N`: “inactive”.
